Screening results from PubChem.
Tau FP inhib: qHTS for Inhibitors of Tau Fibril Formation, Fluorescence Polarization. hit rate 0.39% among 280,000. AID 1468, 2008. Potency, µM (highest dose often 57.7 µM), for the others: at the top dose activity, negative = inhibition, actives largely listed as inhibitors. K18 P301L tau heparin fibrillization, Alexa594 FP, 6 h; also: nearly all actives have a fitted effect of over 55% in size
Target sequence (P10636 561-689 P618L limits assumed): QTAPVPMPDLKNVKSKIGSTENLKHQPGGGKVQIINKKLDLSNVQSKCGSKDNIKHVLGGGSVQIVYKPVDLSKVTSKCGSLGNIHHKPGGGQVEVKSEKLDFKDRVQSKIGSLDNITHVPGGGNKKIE
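Compound effects on tau fibrillization are measured by Alexa 594 fluorescence polarization (ex 555, em 632 nm). K18 P301L tau is used at 15 uM with 0.24 uM labeled tracer, and 20 uM heparin induces aggregation over 6 hr at 37 C.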
RGS12 GoLoco inh: qHTS Assay for Inhibitors of RGS12 GoLoco Motif Activity (Red Fluorophore); Guanine nucleotide-binding protein G(i) subunit alpha-1 (Homo sapiens), P63096; AID 880, 2007; hit rate 0.44% among 230,000; Gai1:RGS12 GoLoco peptide FP, rhodamine, 10 min; Potency, µM (series often up to 61.6 µM), without a hit: top-dose activity, negative = inhibition, usual class: inhibitors; active = well fitted inhibition curve with a large enough effect, not every such curve was filed as active; inactive = no such curve, though single readings can be large or run the other way; also: nearly all actives have a fitted effect of over 30% in size
Tau ThT inhib: qHTS for Inhibitors of Tau Fibril Formation, Thioflavin T Binding; recombinant tau K18 P301L, heparin-induced fibrillization, ThT fluorescence; Microtubule-associated protein tau (Homo sapiens), P10636; Potency, µM (top dose mostly 57.4 µM), for the others: top-dose activity, negative = inhibition, actives largely listed as inhibitors; hit rate 2.1% among 270,000; also: nearly all actives have a fitted effect of over 55% in size
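Heparin-induced fibrillization of the P301L-mutant K18 repeat-domain fragment of human tau was followed by ThT binding in quantitative high-throughput format.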
Tau fluor counter: Counterscreen qHTS for Inhibitors of Tau Fibril Formation, Fluorescence Polarization | Potency, µM (highest dose often 57.7 µM), for the others: at the highest dose activity change, negative = decrease | tau K18 P301L Alexa594 fluorescence, heparin fibrillization | hit rate 0.93% among 280,000; also: nearly all actives have a fitted effect of over 55% in size
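Human tau K18 P301L (15 uM unlabeled, 0.24 uM Alexa 594-labeled) in 100 mM sodium acetate pH 7 with 20 uM heparin, 6 hr at 37 C. ThT 30 uM added, 1 hr ambient; Alexa 594 FP and total fluorescence read at 555/632 nm.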
KDM4E inh: qHTS Assay for Inhibitors of Human Jumonji Domain Containing 2E (JMJD2E). hit rate 1.6% among 230,000. Lysine-specific demethylase 4E (Homo sapiens), B2RXH2. Potency, µM (top dose mostly 57.1 µM), for the others: top-dose activity change, negative = inhibition, actives largely listed as inhibitors. JMJD2E catalytic domain, FDH-coupled NADH fluorescence (FDH is formaldehyde dehydrogenase);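 also: 0% = wells with enzyme and -100% = buffer wells without enzyme; nearly all actives have a fitted effect of over 50% in size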
Target sequence (B2RXH2 1-337 limits assumed): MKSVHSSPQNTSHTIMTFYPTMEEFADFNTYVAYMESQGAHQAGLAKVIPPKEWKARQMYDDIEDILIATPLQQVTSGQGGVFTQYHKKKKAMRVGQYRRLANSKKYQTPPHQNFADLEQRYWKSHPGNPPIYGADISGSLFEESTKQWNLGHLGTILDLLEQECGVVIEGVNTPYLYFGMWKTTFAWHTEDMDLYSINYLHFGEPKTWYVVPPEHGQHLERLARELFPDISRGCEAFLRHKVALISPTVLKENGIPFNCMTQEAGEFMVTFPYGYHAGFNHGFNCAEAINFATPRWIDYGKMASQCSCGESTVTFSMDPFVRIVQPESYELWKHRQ
* = called active by the depositor; ? = inconclusive; / = no result given; ! = repeats disagree; [ ] = another dose, or the depositor's remark. An excerpt weighted towards active compounds, which were near 3.4% of everything screened. Unless noted, calls follow the shape of the dose curve; as a rule, active = well fitted curve in the direction sought with a large enough effect; inconclusive = small, poorly fitted or top-dose-only effect, or another doubt; inactive = no such curve, though single readings can be large; an effect the other way counts as inactive or inconclusive. Unless noted, % is scaled to controls: 0 for no effect and ±100 for the full control effect; potency is read from the fitted curve at half-maximal effect.

SMILES	Tau FP inhib	RGS12 GoLoco inh	Tau ThT inhib	Tau fluor counter	KDM4E inh
CCCCN1C(=O)C(O)(c2c[nH]c3ccccc23)c2cc(Br)ccc21 (stereo not drawn)	-1.3%	/	-10.8%	?	/
COC(=O)c1ccc(-c2ccc(C(c3c(C)[nH][nH]c3=O)c3c(C)[nH][nH]c3=O)o2)cc1	?	24.4%	5.01µM*	-26.0%	?
Cc1ccc(S(=O)(=O)Nc2ccc(O)c3ncccc23)cc1	6.1%	3.5%	-14.2%	-12.3%	25.1µM*
CC(=O)C(C(C)=O)C1(O)C(=O)c2ccccc2C1=O	?	8.6%	2.82µM*	-10.1%	-27.6%
O=C(C1=C(O)C(=O)N(c2nccs2)C1c1ccccc1)c1cc2ccccc2o1 (stereo not drawn)	-16.5%	20µM*	?	-1.7%	?
Cn1cccc1/C=C1\SC(=Nc2cccc(O)c2)NC1=O	10.6%	33.9%	7.08µM*	?	6.5%
CCOC(=O)C(CC)N1CCN(Cc2ccc(F)cc2)C(=O)C1=O (stereo not drawn)	-3.4%	/	5.3%	0.6%	/
O=C1C(=O)c2ccc(-c3ccccc3)cc2-c2ccccc21	?	-6.8%	1.26µM*	-17.7%	-1.3%
Cc1cccc(OCC(=O)N(Cc2cccc(Cl)c2)Cc2ccco2)c1C	-0.9%	/	-10.4%	-10.2%	/
Cc1cc(Nc2sc(C(=O)c3ccc(F)cc3)c(N)c2C(=O)Nc2ccc(F)cc2)ccc1Cl	-12.0%	/	20µM*	10µM*[quencher]	/
COc1cc(Nc2nc3ccccc3c3nnc(C)n23)cc(OC)c1	-14.9%	/	-6.6%	-19.6%	/
O=C1CC(N(CCc2ccccc2)C(=S)Nc2ccccc2)C(=O)N1c1ccc(Br)cc1 (stereo not drawn)	7.94µM*	3.4%	?	?	-6.0%
COc1ccc(/C=C(\C#N)c2nc3ccc(C)cc3[nH]2)cc1Oc1ccc(C(F)(F)F)cc1[N+](=O)[O-]	-8.3%	-2.9%	?	-23.9%	9.4%
Cc1cc(C)c2c(=O)n(CC(=O)N3CCC(N4CCCCC4)CC3)sc2n1	25.1µM*	-49.9%	25.1µM*	?	?
COc1ccc2[nH]c(=O)c(CNc3ccc(C)cc3C)cc2c1	-19.9%	-6.1%	?	-30.0%	?
CC(=O)c1c(C)[nH]c(C2=NNC(=NC(C)(C)C)SC2)c1C	?	-16.6%	?	-26.9%	?
O=C1N(Cc2ccccc2Cl)c2ccccc2C1(O)c1c[nH]c2ccccc12 (stereo not drawn)	-5.3%	/	-9.6%	?	/
O=c1cc(-c2ccccc2)oc2cc(O)cc(O)c12	?	16.4%	?	-14.4%	?
COc1ccc(NC(=O)/C(C#N)=C/c2ccc(C)o2)cc1	-2.0%	/	?	-5.4%	/
CCN1CCc2c(sc(-n3cccc3)c2C(C)NC(=O)Nc2ccc(Br)cc2)C1 (stereo not drawn)	25.1µM*	/	-3.8%	?	/
O=c1[nH][nH]c(-c2ccccc2O)c1C(C[N+](=O)[O-])c1ccccc1 (stereo not drawn)	8.2%	10.2%	-17.7%	-7.6%	-19.5%
C=CCS/C(N)=N\N=C\c1c(O)ccc2ccccc12	9.3%	6.6%	?	11.2µM*[quencher]	?
N#C/C(=C\c1cc([N+](=O)[O-])c(N2CCOCC2)cc1N1CCOCC1)c1nc2ccccc2[nH]1	2.1%	6.7%	15.8µM*	?	-2.9%
Cc1ccccc1S(=O)(=O)NC1OC(=O)C(Cl)=C1Cl (stereo not drawn)	28.2µM*	3.2%	28.2µM*	-21.6%	-8.6%
O=[N+]([O-])c1ccc(O)c(-c2nc(-c3ccccc3)c(-c3cccs3)[nH]2)c1	-19.9%	10.5%	20µM*	11.2µM*[quencher]	-1.1%
CC(C)(C)c1ccc(OCc2ccc(C(=O)N/N=C/c3ccc([N+](=O)[O-])cc3)o2)cc1	5.8%	1.3%	?	8.91µM*[quencher]	-2.3%
CC/C(=N\NC(=O)C(N)=O)c1ccccc1O	3.9%	10.1%	?	-3.0%	8.91µM*
COC(=O)c1c(NC(=O)C2COc3ccccc3O2)sc2c1CCN(C(C)=O)C2 (stereo not drawn)	0.6%	26.2%	-10.0%	11.4%	?
